Assay results reported in PubChem BioAssay (NCI).
This is part of a sample that, as a whole, favours compounds with a hit. Of some 79,000 tested, about 15% had one in any assay. Rule as the data show it: active = growth inhibition above about 70%; inactive = the rest.

Assays:
[1] = NCI Yeast Anticancer Drug Screen. Data for the rad50 strain (AID 155);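 also: 0% = growth of vehicle-only cultures of the same strain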; settings: S. cerevisiae rad50 strain growth inhibition; at 50.0 µM; stronger effect = higher value
How it was run: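 Cells are treated with compound, grown, and their growth is then scored against vehicle-only cultures of the same repair-deficient yeast strain.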

[2] = NCI Yeast Anticancer Drug Screen. Data for the mec2-1 strain (AID 157); settings: S. cerevisiae mec2-1 strain, at 50.0 µM, stronger effect = higher value
How it was run: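 Strain: mec2-1 (DNA repair/cell cycle alteration). Compound exposure, then growth measured; inhibition expressed relative to vehicle.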

[3] = NCI Yeast Anticancer Drug Screen. Data for the sgs1 mgt1 strain (AID 161);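 also: 0% = growth of cultures given vehicle only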; settings: S. cerevisiae sgs1 mgt1 strain, at 50.0 µM, stronger effect = higher value
How it was run: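 Test agents were incubated with a DNA-repair-mutant yeast strain. Growth was then read and compared against vehicle-treated controls.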

[4] = NCI Yeast Anticancer Drug Screen. Data for the cln2 rad14 strain (AID 165);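 also: 0% = growth equal to vehicle treated cultures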; settings: S. cerevisiae cln2 rad14 strain, at 50.0 µM, stronger effect = higher value
How it was run: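 Compounds are applied to the cln2 rad14 yeast strain, and growth is then compared with that of vehicle-treated cultures to give inhibition.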

[5] = NCI Yeast Anticancer Drug Screen. Data for the bub3 strain (AID 167); settings: S. cerevisiae bub3 mutant strain, at 50.0 µM, stronger effect = higher value
How it was run: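 Part of a panel of yeast mutants defective in DNA damage repair or cell cycle regulation. Each strain is grown with compound, and inhibition is calculated relative to solvent-treated cultures.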

[6] = NCI Yeast Anticancer Drug Screen. Data for the mlh1 rad18 strain (AID 175); settings: S. cerevisiae mlh1 rad18 strain growth inhibition; at 50.0 µM; stronger effect = higher value
How it was run: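 Read-out is yeast growth inhibition, calculated against vehicle-only controls. The compound was applied to a strain engineered with DNA damage repair alterations.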

Measured: growth inhibition

CCCCc1c(OCC)cc2n(CC)c3ccccc3n2c1=O
inactive: [1] -8.45% | [2] -9.85% | [3] 0.8% | [4] -10.9% | [5] -45% | [6] -11.9%

CC(=O)C(Cc1ccccc1)(Cc1ccccc1)C(C)=O
inactive: [1] 3.3% | [2] -0.95% | [3] -8.3% | [4] 7.45% | [5] 1.35% | [6] 2%

Nc1nc(-c2ccc([N+](=O)[O-])cc2)cc(-c2cc(-c3ccc([N+](=O)[O-])cc3)nc(N)n2)n1
inactive: [1] 5.05% | [2] 6.7% | [3] -9.8% | [4] 14.7% | [5] -17.4% | [6] 6.6%

CCCCCCCCCCCCCCCCCCCCCC(=O)O
inactive: [1] -16.1% | [2] -21.4% | [3] -21.1% | [4] -28.3% | [5] -2.15% | [6] -18.1%

Cc1cc(C)cc(NC(N)=S)c1
inactive: [1] 11.8% | [2] -0.25% | [3] 6.9% | [4] -5.3% | [5] 10.6% | [6] 11.7%

O=C1c2ccccc2-c2cccc(I)c21
inactive: [1] 15.6% | [2] -8.7% | [3] -5.55% | [4] 6.95% | [5] 0.1% | [6] -7.4%

O=C(NC(=S)Nc1cc(C(F)(F)F)ccc1Cl)c1ccccc1F
inactive: [1] -1.25% | [2] -1.2% | [3] 0.35% | [4] -6.85% | [5] -1.35% | [6] 4.95%

c1ccc(-c2csnn2)cc1
inactive: [1] -8.6% | [2] -12.2% | [3] -4.05% | [4] -17.8% | [5] -13.4% | [6] -11.8%

Cc1ccc(-c2cc(-c3ccco3)c(C#N)c(=O)[nH]2)cc1
inactive: [1] 13.5% | [2] -8.55% | [3] -13.5% | [4] 16.4% | [5] -10% | [6] 6.8%

COc1ccc2oc(=O)c(CC=C(C)C)c(O)c2c1C
inactive: [1] 23.8% | [2] 13.9% | [3] -1.65% | [4] -10.9% | [5] -25.2% | [6] -51%

c1ccc(-c2c(-c3ccc4c(c3)OCO4)c(-c3ccc4c(c3)OCO4)c(-c3ccccc3)c3ccccc23)cc1
inactive: [1] 32.4% | [2] 20.6% | [3] 19.8% | [4] 28.2% | [5] -1.95% | [6] 23.4%

Cn1cc2c(=O)n(OS(=O)(=O)c3ccccc3)c(=O)[nH]c2n1
inactive: [1] 12.8% | [2] -11.8% | [3] -4.55% | [4] -4.4% | [5] -5.2% | [6] 8.8%

CSc1n[nH]c(NC(=O)c2ccccc2Cl)n1
inactive: [1] -0.9% | [2] 0.45% | [3] 1.5% | [4] -33.2% | [5] -3.1% | [6] 7.95%

CCOC(=O)c1cc(OC(C)=O)c2ccccc2c1
inactive: [1] 26.9% | [2] 9.2% | [3] 41.5% | [4] 15.8% | [5] 61.5% | [6] 41.5%

CCCCOS(=O)(=O)c1ccc([N+](C)(C)C)cc1
inactive: [1] 3.9% | [2] 1.75% | [3] -10.6% | [4] 12.2% | [5] 0.6% | [6] -7%

Cc1ccccc1C1OC(=O)c2ccc3ccccc3c21 (stereo not given)
inactive: [1] 10.6% | [2] 1.8% | [3] 14.4% | [4] 7.95% | [5] 1.45% | [6] 6.55%

FC(F)(c1nnnn1Cc1ccccc1)C(F)(F)C(F)(F)C(F)(F)C(F)(F)C(F)(F)C(F)(F)C(F)(F)c1nnnn1Cc1ccccc1
inactive: [1] 10.2% | [2] 13.7% | [3] -11.7% | [4] -2.65% | [5] 7.95% | [6] 19.3%

NC(Cc1c[nH]c2ccc(Br)cc12)C(=O)O (stereo not given)
inactive: [1] -29.4% | [2] -26.7% | [3] -17.9% | [4] 5.4% | [5] -29.8% | [6] -38.1%

O=C1CSc2nc3c(I)cc(I)cc3c(=O)n21
inactive: [1] 2.65% | [2] 6.2% | [3] -0.75% | [4] -25.1% | [5] -7.3% | [6] -0.6%

O=C(NNC(=O)c1ccc2ccccc2c1)c1ccc(F)cc1
inactive: [1] 4.05% | [2] 0.9% | [3] 3.8% | [4] 3.05% | [5] 10.2% | [6] 10.2%

CCOC(=O)C1=C(C)NC(C)=C(C(=O)OCC)C1c1c(C)noc1C
inactive: [1] 19.6% | [2] 18.6% | [3] 60.7% | [4] 19.3% | [5] 6.95% | [6] 61.4%

O=C1c2cc3c(-c4ccccc4)oc(-c4ccccc4)c3cc2C(=O)c2c(O)ccc(O)c21
inactive: [1] 1.2% | [2] -7.15% | [3] -20.6% | [4] -4.7% | [5] -5.75% | [6] 5.5%

O=Cc1ccccc1S(=O)(=O)O
inactive: [1] 6.65% | [2] 7.4% | [3] -6.5% | [4] -45.4% | [5] 11.2% | [6] -13.2%

O=C(NC(Cc1cccnc1)C(=O)O)c1ccccc1 (stereo not given)
inactive: [1] 2.85% | [2] 11.4% | [3] 8.55% | [4] -16.4% | [5] 12.9% | [6] 7.65%

Cc1c(O)ccc(N=O)c1O
inactive: [1] 20.4% | [2] 2.6% | [3] 18.9% | [4] 35.8% | [5] -1.6% | [6] 8.15%

CCOC(=O)CN=NNc1ccccc1C(C)=O
inactive: [1] 21.4% | [2] 7.45% | [3] 10.9% | [4] -3.3% | [5] 3.05% | [6] 38.4%

O=C(Nc1cccc(Cl)c1)C(=O)C(C(=O)c1ccc2ccccc2c1)C1OC(=O)c2ccccc21 (stereo not given)
inactive: [1] 39% | [2] 18.4% | [3] 26.1% | [4] 37.2% | [5] 22.9% | [6] -9.1%

C=CCN(CC=C)c1ccccc1
inactive: [1] 24.1% | [2] 5.6% | [3] 25.4% | [4] 19.2% | [5] 14.6% | [6] 34.4%

CCc1cccc(C(C)C)c1NC(=O)/C(=N\NC(N)=O)C(C(=O)OC)c1cnc2ccccc2n1 (stereo not given)
inactive: [1] 19.8% | [2] 29.8% | [3] 1.15% | [4] 11.1% | [5] 26.1% | [6] 21.4%

O=C(N=Nc1c(O)[nH]c2ccccc12)c1ccncc1
inactive: [1] -10.8% | [2] 2.15% | [3] -9.25% | [4] -19.4% | [5] -7.4% | [6] 11.1%

CC(=O)c1ccc(NC(N)=O)cc1
inactive: [1] 2.15% | [2] -10.4% | [3] 5.3% | [4] -8.1% | [5] -7.15% | [6] -12.5%

CCCNC(=O)C1C(=O)C(=O)N(CCC)C1=O (stereo not given)
inactive: [1] 7.8% | [2] 4.45% | [3] 4.1% | [4] -4.5% | [5] -3.9% | [6] 4.05%

CC1CC(C)c2ccccc21 (stereo not given)
inactive: [1] 42.3% | [2] 27.4% | [3] 17.8% | [4] 39.3% | [5] 0.3% | [6] 2.4%

CCN(CC)CCCCCOC(=O)c1cccc(N)c1
inactive: [1] -5.8% | [2] 0.35% | [3] -16.6% | [4] -45.9% | [5] 27.2% | [6] -10.1%

O=C(O)c1ccc(N=Nc2ccccc2)cc1
inactive: [1] -4.4% | [2] 14.9% | [3] 20.9% | [4] 0.3% | [5] -5.1% | [6] 2.75%

O=S1(=O)C(Cl)=C(O)c2ccccc21
inactive: [1] 13.4% | [2] 6.5% | [3] -2.05% | [4] -22.6% | [5] -7.7% | [6] 11.4%

O=C(Nc1ccccc1CC(O)c1ccc2c(c1)OCO2)c1ccccc1 (stereo not given)
inactive: [1] 19.1% | [2] -8.1% | [3] 3.65% | [4] -22.8% | [5] 11.6% | [6] 13.8%

CC(C)(C#N)OC(=O)Nc1cccc(Cl)c1
inactive: [1] 5.55% | [2] -5.6% | [3] 3.75% | [4] -35.1% | [5] -30.6% | [6] -26.8%

O=C(O)CCCC1CCC2NC(=O)NC2C1 (stereo not given)
inactive: [1] 1.55% | [2] 5.15% | [3] -5.45% | [4] 6.4% | [5] 16.5% | [6] -6%

NC(=S)NNC(=O)/C(=C/c1ccc(/C=C(\NC(=O)c2ccccc2)C(=O)NNC(N)=S)cc1)NC(=O)c1ccccc1
inactive: [1] 32.8% | [2] 27% | [3] 29.3% | [4] 39.8% | [5] 39.2% | [6] 31.8%
